According to ChEMBL document CHEMBL1961873, “Compounds: GSK PKIS; Assays: Nanosyn kinase panel” (2012):
Values joined by “and” are separate entries in the source; they are usually repeats but may differ in a detail not shown here. Identical values can stand only once.

Experiments:
[1] = biological target: 5'-AMP-activated protein kinase catalytic subunit alpha-2 (Homo sapiens) (UniProt P54646); settings: at 1 µM
[2] = biological target: T1, NUAK family SNF1-like kinase 1 (Homo sapiens) (UniProt O60285); settings: at 0.1 µM
T1 sequence (whole entry): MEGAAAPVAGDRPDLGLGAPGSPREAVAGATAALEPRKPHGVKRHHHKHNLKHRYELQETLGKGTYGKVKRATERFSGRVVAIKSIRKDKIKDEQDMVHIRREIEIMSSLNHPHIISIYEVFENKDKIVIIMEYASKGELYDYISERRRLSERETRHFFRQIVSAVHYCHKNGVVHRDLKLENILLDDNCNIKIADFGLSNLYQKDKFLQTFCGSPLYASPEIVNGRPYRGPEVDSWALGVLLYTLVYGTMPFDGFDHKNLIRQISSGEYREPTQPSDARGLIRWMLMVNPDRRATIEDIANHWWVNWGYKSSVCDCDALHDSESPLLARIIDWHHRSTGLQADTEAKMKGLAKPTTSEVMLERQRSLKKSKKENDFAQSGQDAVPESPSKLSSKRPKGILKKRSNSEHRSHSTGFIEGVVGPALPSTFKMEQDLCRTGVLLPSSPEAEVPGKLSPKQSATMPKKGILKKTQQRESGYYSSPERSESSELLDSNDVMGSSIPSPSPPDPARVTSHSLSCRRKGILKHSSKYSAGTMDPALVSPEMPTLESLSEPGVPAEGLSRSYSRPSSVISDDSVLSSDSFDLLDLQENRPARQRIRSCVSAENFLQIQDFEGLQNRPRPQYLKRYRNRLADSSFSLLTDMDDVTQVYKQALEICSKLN

[3] = biological target: T1, NUAK family SNF1-like kinase 1 (Homo sapiens); settings: at 1 µM
[4] = biological target: T2, Serine/threonine-protein kinase BRSK1 (Homo sapiens) (UniProt Q8TDC3); settings: at 0.1 µM
T2 sequence (whole entry): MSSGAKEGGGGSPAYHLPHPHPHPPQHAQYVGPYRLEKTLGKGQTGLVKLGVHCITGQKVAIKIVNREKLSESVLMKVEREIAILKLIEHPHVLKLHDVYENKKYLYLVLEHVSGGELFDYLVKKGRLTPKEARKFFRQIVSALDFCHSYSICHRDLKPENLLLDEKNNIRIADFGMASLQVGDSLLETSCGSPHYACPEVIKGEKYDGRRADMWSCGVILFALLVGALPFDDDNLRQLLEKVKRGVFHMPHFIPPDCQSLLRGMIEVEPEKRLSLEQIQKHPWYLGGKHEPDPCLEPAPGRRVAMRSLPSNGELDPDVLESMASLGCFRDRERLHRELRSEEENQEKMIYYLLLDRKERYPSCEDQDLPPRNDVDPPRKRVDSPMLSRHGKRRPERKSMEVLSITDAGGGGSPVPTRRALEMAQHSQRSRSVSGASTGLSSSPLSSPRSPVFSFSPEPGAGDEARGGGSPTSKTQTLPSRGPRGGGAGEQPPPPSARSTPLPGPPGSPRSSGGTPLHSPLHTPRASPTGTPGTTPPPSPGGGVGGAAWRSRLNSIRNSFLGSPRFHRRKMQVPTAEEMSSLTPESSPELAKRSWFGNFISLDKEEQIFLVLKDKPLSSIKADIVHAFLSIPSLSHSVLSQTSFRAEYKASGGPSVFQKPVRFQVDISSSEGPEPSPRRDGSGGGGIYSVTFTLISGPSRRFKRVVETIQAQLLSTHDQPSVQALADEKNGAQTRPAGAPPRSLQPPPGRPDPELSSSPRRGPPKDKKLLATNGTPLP

[5] = biological target: T2, Serine/threonine-protein kinase BRSK1 (Homo sapiens); settings: at 1 µM
[6] = biological target: T3, Serine/threonine-protein kinase BRSK2 (Homo sapiens) (UniProt Q8IWQ3); settings: at 0.1 µM
T3 sequence (whole entry): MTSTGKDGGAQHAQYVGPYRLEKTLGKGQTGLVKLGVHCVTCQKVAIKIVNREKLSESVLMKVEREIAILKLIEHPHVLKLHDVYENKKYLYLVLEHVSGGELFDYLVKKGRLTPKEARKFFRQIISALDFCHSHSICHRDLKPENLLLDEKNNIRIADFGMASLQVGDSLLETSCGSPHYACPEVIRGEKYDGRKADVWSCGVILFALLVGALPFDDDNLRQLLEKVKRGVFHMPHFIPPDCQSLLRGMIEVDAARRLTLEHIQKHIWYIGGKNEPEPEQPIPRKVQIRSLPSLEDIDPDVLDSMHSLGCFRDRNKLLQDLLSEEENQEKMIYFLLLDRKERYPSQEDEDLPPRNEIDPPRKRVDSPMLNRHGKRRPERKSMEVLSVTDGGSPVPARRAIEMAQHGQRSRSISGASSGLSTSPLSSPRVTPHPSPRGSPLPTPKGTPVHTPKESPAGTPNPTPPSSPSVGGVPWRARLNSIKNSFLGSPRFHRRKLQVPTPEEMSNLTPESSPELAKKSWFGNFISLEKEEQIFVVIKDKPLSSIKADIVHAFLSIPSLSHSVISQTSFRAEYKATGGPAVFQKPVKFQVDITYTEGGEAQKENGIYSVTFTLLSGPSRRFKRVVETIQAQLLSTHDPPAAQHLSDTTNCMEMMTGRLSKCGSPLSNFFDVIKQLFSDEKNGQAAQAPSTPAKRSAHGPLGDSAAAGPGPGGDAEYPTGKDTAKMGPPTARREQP

[7] = biological target: T3, Serine/threonine-protein kinase BRSK2 (Homo sapiens); settings: at 1 µM
[8] = biological target: Calcium/calmodulin-dependent protein kinase type 1D (Homo sapiens) (UniProt Q8IU85); settings: at 0.1 µM
Chain of Calcium/calmodulin-dependent protein kinase type 1D (Homo sapiens) (Q8IU85 whole entry, looked up): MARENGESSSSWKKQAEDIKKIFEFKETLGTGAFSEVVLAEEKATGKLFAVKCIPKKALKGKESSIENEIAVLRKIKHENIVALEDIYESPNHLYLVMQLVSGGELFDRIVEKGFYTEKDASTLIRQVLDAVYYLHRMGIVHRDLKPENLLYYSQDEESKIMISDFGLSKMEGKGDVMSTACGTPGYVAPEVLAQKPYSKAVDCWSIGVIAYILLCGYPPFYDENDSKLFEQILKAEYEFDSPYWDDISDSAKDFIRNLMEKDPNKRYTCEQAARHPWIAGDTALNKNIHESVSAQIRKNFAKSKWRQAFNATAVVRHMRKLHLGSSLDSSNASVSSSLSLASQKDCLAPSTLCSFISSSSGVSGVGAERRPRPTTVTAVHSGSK

[9] = biological target: Calcium/calmodulin-dependent protein kinase type 1D (Homo sapiens) (UniProt Q8IU85); settings: at 1 µM
[10] = biological target: Calcium/calmodulin-dependent protein kinase type II subunit alpha (Homo sapiens) (UniProt Q9UQM7); settings: at 0.1 µM
Chain of Calcium/calmodulin-dependent protein kinase type II subunit alpha (Homo sapiens) (Q9UQM7 whole entry): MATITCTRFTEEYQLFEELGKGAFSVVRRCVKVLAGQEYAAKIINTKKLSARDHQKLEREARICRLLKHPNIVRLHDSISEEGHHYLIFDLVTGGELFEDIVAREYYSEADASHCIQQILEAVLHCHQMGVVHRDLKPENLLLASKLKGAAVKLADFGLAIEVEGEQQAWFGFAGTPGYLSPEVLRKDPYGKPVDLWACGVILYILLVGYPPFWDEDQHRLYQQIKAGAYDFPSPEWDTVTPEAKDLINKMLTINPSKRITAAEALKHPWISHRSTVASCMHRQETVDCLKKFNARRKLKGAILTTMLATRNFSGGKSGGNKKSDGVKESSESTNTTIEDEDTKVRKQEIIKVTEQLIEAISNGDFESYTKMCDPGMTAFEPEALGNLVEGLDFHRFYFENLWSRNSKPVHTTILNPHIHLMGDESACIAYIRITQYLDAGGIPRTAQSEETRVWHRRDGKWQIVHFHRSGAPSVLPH

[11] = biological target: Calcium/calmodulin-dependent protein kinase type II subunit alpha (Homo sapiens) (UniProt Q9UQM7); settings: at 1 µM
[12] = biological target: Calcium/calmodulin-dependent protein kinase type II subunit delta (Homo sapiens) (UniProt Q13557); settings: at 0.1 µM
Chain of Calcium/calmodulin-dependent protein kinase type II subunit delta (Homo sapiens) (Q13557 whole entry): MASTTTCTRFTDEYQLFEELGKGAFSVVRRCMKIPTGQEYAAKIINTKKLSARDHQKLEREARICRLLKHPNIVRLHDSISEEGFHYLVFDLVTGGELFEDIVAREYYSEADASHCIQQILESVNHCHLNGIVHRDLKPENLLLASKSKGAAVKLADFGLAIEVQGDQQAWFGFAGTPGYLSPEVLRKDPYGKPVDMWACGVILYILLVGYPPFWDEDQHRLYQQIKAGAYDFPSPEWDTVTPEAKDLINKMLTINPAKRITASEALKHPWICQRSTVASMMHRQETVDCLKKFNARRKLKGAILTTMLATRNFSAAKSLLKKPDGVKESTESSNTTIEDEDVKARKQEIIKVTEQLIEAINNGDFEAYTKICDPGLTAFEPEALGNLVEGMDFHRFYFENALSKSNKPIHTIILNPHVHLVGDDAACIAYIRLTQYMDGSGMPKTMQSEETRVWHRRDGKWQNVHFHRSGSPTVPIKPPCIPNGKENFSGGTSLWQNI

[13] = biological target: Calcium/calmodulin-dependent protein kinase type II subunit delta (Homo sapiens) (UniProt Q13557); settings: at 1 µM
[14] = biological target: T4, Calcium/calmodulin-dependent protein kinase type IV (Homo sapiens) (UniProt Q16566); settings: at 0.1 µM
T4 sequence (whole entry): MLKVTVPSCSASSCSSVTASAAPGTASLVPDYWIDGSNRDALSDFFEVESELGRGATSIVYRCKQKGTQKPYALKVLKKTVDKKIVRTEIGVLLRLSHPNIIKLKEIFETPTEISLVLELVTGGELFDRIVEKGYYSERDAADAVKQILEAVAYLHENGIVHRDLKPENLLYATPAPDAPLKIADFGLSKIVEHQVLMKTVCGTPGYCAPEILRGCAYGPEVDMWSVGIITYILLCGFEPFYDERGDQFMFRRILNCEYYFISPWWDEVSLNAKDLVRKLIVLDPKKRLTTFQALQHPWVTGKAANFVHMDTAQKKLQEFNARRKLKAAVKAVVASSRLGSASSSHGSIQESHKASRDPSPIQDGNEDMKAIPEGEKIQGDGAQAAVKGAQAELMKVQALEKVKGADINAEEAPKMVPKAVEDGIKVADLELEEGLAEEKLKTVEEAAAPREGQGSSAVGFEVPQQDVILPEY

[15] = biological target: T4, Calcium/calmodulin-dependent protein kinase type IV (Homo sapiens); settings: at 1 µM
[16] = biological target: T5, Serine/threonine-protein kinase Chk1 (Homo sapiens) (UniProt O14757); settings: at 0.1 µM
T5 sequence (whole entry): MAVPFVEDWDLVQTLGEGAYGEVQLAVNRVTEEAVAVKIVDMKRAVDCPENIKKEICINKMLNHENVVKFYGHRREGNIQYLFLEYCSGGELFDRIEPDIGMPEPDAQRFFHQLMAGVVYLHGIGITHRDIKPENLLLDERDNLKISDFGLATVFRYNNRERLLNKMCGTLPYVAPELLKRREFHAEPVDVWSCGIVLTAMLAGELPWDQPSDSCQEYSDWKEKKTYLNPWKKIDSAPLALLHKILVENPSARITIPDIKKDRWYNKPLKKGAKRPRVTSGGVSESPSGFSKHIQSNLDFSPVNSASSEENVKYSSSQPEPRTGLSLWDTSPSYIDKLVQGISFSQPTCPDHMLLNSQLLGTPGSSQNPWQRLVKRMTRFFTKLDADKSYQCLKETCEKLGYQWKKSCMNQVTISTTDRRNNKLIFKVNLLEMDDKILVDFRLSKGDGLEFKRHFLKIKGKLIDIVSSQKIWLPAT

[17] = biological target: T5, Serine/threonine-protein kinase Chk1 (Homo sapiens); settings: at 1 µM
[18] = biological target: Serine/threonine-protein kinase Chk2 (Homo sapiens) (UniProt O96017); settings: at 0.1 µM
Chain of Serine/threonine-protein kinase Chk2 (Homo sapiens) (O96017 whole entry): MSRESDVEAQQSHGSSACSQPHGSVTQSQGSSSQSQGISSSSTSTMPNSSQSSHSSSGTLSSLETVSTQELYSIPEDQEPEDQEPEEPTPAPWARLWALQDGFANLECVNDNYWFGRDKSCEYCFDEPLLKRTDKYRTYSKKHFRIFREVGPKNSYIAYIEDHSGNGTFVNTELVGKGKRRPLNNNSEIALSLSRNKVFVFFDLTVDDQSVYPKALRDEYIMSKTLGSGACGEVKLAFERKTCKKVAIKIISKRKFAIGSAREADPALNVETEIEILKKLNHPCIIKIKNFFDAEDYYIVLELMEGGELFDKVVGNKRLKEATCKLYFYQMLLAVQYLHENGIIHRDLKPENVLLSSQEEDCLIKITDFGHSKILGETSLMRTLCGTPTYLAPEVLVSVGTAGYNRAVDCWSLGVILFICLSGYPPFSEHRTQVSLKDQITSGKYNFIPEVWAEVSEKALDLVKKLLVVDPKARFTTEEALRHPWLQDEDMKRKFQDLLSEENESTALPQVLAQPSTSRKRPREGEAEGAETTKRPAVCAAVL

[19] = biological target: Serine/threonine-protein kinase Chk2 (Homo sapiens) (UniProt O96017); settings: at 1 µM
[20] = biological target: Death-associated protein kinase 1 (Homo sapiens) (UniProt P53355); settings: at 0.1 µM;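 also: reported figure is the mean inhibition of DAPK1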
Chain of Death-associated protein kinase 1 (Homo sapiens) (P53355 whole entry, looked up): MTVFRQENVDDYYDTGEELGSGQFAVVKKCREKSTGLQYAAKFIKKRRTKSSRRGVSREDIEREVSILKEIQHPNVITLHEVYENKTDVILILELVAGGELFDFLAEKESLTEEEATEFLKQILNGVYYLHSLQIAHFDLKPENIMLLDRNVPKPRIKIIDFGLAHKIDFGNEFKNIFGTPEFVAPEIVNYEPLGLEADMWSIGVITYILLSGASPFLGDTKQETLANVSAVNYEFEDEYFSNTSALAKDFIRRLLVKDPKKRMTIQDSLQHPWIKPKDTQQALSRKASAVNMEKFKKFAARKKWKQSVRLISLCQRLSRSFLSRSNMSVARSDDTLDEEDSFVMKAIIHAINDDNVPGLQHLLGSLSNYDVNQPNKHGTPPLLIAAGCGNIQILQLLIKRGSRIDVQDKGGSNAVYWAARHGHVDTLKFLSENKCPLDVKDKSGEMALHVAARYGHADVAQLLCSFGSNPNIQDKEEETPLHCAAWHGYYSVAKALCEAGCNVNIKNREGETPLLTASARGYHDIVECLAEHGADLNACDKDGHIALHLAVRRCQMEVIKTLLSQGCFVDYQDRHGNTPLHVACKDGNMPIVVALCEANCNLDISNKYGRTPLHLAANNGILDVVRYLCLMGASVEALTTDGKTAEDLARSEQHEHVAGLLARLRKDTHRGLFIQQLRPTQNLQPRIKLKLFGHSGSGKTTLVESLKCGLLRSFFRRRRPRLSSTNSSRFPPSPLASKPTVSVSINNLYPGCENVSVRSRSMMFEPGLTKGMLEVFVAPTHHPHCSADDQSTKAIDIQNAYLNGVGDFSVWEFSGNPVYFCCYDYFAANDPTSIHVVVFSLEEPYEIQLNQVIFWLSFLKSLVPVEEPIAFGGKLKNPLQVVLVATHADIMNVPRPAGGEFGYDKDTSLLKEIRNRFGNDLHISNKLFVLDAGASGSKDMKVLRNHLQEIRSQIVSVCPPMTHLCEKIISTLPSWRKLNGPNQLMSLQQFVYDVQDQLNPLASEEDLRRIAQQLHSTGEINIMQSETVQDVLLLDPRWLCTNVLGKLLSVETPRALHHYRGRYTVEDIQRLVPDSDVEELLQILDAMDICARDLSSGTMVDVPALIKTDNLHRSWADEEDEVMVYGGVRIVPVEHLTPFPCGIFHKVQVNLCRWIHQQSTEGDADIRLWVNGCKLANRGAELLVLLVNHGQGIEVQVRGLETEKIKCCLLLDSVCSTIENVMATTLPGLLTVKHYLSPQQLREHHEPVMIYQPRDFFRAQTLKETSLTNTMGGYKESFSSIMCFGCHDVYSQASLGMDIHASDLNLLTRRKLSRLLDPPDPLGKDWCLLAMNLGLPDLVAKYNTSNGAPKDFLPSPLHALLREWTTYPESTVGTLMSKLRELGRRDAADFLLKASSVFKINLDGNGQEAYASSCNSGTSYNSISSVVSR

Chain of 5'-AMP-activated protein kinase catalytic subunit alpha-2 (Homo sapiens) (P54646 whole entry, looked up): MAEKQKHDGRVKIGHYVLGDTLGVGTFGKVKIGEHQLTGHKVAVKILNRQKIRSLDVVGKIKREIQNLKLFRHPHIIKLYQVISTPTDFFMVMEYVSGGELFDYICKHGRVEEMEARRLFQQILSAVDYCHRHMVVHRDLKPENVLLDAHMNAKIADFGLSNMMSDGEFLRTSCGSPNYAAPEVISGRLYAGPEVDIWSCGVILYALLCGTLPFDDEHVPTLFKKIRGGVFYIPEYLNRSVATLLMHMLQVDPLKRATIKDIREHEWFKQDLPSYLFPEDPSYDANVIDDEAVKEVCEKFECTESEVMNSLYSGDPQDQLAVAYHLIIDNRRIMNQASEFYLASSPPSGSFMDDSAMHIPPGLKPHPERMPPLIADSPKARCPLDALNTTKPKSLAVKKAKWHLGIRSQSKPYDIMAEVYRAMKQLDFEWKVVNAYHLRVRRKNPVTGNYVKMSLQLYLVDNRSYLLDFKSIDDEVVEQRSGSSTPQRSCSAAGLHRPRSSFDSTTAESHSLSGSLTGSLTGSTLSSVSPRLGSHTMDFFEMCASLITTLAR

| SMILES | inhibition [1] | inhibition [2] | inhibition [3] | inhibition [4] | inhibition [5] | inhibition [6] | inhibition [7] | inhibition [8] | inhibition [9] | inhibition [10] | inhibition [11] | inhibition [12] | inhibition [13] | inhibition [14] | inhibition [15] | inhibition [16] | inhibition [17] | inhibition [18] | inhibition [19] | inhibition [20] |
| --- | --- | --- | --- | --- | --- | --- | --- | --- | --- | --- | --- | --- | --- | --- | --- | --- | --- | --- | --- | --- |
| COc1ccc2ncn(-c3cc(O[C@H](C)c4ccccc4C(F)(F)F)c(C(N)=O)s3)c2c1 | 2.72% | 5.12% | 43.5% | 2.49% | 25.8% | 6.06% | 36.5% | 0.14% | 1.96% | -1.63% | 0.95% | -0.5% | 5.44% | 1.4% | 3.11% | 1.46% | 0.47% | -1.28% | -0.25% | -0.67% |
| CNC(=O)c1ncccc1Nc1nc(Nc2cc3c(cc2OC)CCCN3C(=O)CN(C)C)nc2[nH]ccc12 | 8.1% | 5.36% | 8.33% | 3.14% | 4.58% | 3.37% | 4.64% | 1.94% | 12.9% | 4.09% | 5.55% | 4.46% | 8.21% | 0.87% | 5.93% | 3.13% | 4.54% | 3.89% | 11.9% | 4.3% |
| CN1CCN(Cc2ccc(-c3cc4ncnc(Nc5ccc(OCc6cccc(F)c6)c(Cl)c5)c4s3)o2)CC1 | 4.56% and 5.82% | 0.69% and 0.76% | 4.56% and 2.98% | 0.8% and -0.05% | 2.8% and -0.24% | 2.16% and 1.05% | 4.75% and 4.26% | 0.32% and 0.88% | 2.5% and 0.41% | 0.12% and 4.61% | 5.07% and 4.38% | 1.16% and 3.96% | 3.36% and 5.38% | -0.07% and -1.54% | 2.1% and 1.05% | 8.64% and 3.56% | 7.78% and 8.12% | 9.39% and 5.57% | 28.6% and 26.4% | 9.3% and 6.62% |
